# Test results as given in PubChem BioAssay (Tox21).
# Records with an inconclusive call do not appear. Active and inactive are the calls of the source. The call rests on the fitted dose curve; in most records, active means well fitted cell-killing curve with a large enough effect in the repeat runs; inconclusive means weak or mixed curves, or effect the other way; inactive means no such curve, though single readings can be large or run the other way.
# Assay: qHTS assay to identify small molecule antagonists of the retinoid-related orphan receptor gamma (ROR-gamma) signaling pathway - cell viability counter screen (AID 1159520); further: nearly all actives have a fitted effect of over 50% in size
# Conditions: Tet-on RORgamma CHO cells viability, ATP luminescence, 16 h; series mostly up to 92.4 µM; activity, negative = cytotoxicity: at the top concentration
# Text: U.S. Tox21 Program National Center for Advancing Translational Sciences [NCATS] NIH Chemical Genomics Center [NCGC] U.S. Environmental Protection Agency [EPA] National Institutes of Environmental Health Sciences [NIEHS] National Toxicology Program [NTP] U.S. Food and Drug Administration [FDA] Tox21 Assay Overview: Nuclear steroid hormone receptors are involved in many biological processes including inflammatory responses, cell proliferation, and apoptosis. Environmental factors or compounds disrupting these nuclear receptor pathways and gene expression may promote susceptibility to immunotoxicants and autoimmune diseases. One important group of these expression factors are the retinoid-related orphan receptors. To assess compounds that may interfere with the retinoid-related orphan receptor gamma (ROR-gamma) transcription factor, a cell-based luciferase assay was used. The CHO cell-based assay utilizes a TET-inducible ROR expression factor and ROR response element-LUC reporter gene. Reporter gene activity was induced using Doxycycline Hyclate and measured after 16 hr incubation. Tet-on ROR gamma CHO cells were used to screen against the Tox21 10K compound library for cytotoxicity by measuring the viability of the cells based on the quantitation of the ATP.
# Tox21 Assay Protocol Summary: Tet-on ROR gamma CHO cells were dispensed at 1,000 cells in 4 uL of culture medium per well into white wall/solid bottom 1536-well plates using a Multidrop Combi (Thermo Scientific, Waltham, MA) dispenser. Following incubation at 37 C and 5% CO2 for 4 hr, 23 nL of compounds dissolved in DMSO, positive controls or DMSO only were transferred by a Pintool station (Kalypsys, San Diego, CA) and after 2 hr incubation at 37 C, one ul of 1 uM (final concentration) of Doxycycline Hyclate was added to all the wells by using a Flying Reagent Dispenser (FRD) (Aurora Discovery, San Diego, CA). After 16 hr incubation at 37 C and 5% CO2, 5 uL of CellTiter-Glo reagent (Promega Corporation, Madison, WI) was added to each assay plate using FRD. After 30 min incubation at room temperature, luminescence was quantified on a ViewLux plate reader (Perkin Elmer, Waltham, MA).
# On the % scale 0 is the no-effect control and ±100 the full control effect.
SMILES,"activity, negative = cytotoxicity",Potency
CN1CCCN=C1/C=C/c1cccs1,0.318% [at 42.5 µM] (inactive),
CCCCC(CC)COC(=O)COc1ccc(Cl)cc1C (stereo not given),1.37% (inactive),
C=C(C)C(=O)OCCOC(=O)CC(C)=O,6.59% (inactive),
Oc1ccc(Nc2ccccc2)cc1,-20.4% (inactive),
N#C/C(=C1/SC[C@@H](c2ccc(Cl)cc2Cl)S1)n1ccnc1,-8.68% [at 42.5 µM] (inactive),
CCn1nc(C)c2c1C(=O)NCC(c1ccc(O)cc1)=N2,3.45% (inactive),
C[C@@H]1C[C@H]2[C@@H]3CCC4=CC(=O)C=C[C@]4(C)[C@@]3(F)[C@@H](O)C[C@]2(C)[C@@]1(O)C(=O)CO,9.75% (inactive),
O=S(=O)(c1ccccc1)c1ccc(Cl)cc1,-6.13% (inactive),
CCCOCCOCCO,4.34% (inactive),
COC(=O)c1cc(S(N)(=O)=O)ccc1OC,4.3% [at 42.5 µM] (inactive),
CCCc1c(OCCCOc2ccc(OCC(=O)O)cc2)ccc(C(C)=O)c1O,-10.8% (inactive),
COC(=O)[C@@H]1CC2=CC(=O)CC[C@]2(C)[C@@]23O[C@@H]2C[C@@]2(C)[C@@H](CC[C@@]24CCC(=O)O4)[C@H]13,0.82% [at 42.5 µM] (inactive),
Cc1occc1C(=O)Nc1ccc(C(=O)N2CCC(F)(F)/C(=C\C(=O)N3CCC(N4CCCCC4)CC3)c3ccccc32)cc1,-0.532% [at 42.5 µM] (inactive),
CO/N=C1\CN(c2nc3c(cc2F)c(=O)c(C(=O)O)cn3C2CC2)CC1CN (stereo not given),0.0876% [at 42.5 µM] (inactive),
CCC(=O)OC/C=C/c1ccccc1,,inactive
OCCSc1ccccc1,-19.7% (inactive),
CN1C(=O)CC(C)(c2ccccc2)C1=O (stereo not given),0.899% [at 42.5 µM] (inactive),
C=CCCCCCCCCCCCCCCCC,6.9% [at 8.39 µM] (inactive),
CCC(C)=O,14.8% (inactive),
CCC(C)(C)C1CCC(O)CC1 (stereo not given),-11.9% (inactive),

SMILES,"activity, negative = cytotoxicity",Potency
O=C1OCCN1/N=C/c1ccc([N+](=O)[O-])o1,-3.97% [at 42.5 µM] (inactive),
CCC(Cc1ccccc1)(C(=O)c1ccc(N2CCOCC2)cc1)N(C)C (stereo not given),-0.213% (inactive),
CC1=NN(c2ccc(C(=O)O)cc2)C(=O)C1,1.51% (inactive),
CCCCCCCC/C=C\CCCCCCCC(=O)OC,6.95% (inactive),
Nc1c(I)cc(I)c(C(=O)N(CCC(=O)O)c2ccccc2)c1I,-1.75% [at 42.5 µM] (inactive),
O=C(NCCCN1CCOCC1)c1ccc(Cl)cc1,1.33% [at 42.5 µM] (inactive),
CCCC1C(CC)=CC(CC)=CN1c1ccccc1 (stereo not given),-20.4% (inactive),
CCCCN(CCCC)CCCOC(=O)c1ccc(N)cc1,3.42% [at 42.5 µM] (inactive),
CN1Cc2cc(C(=O)N3CCC(C4CCNCC4)CC3)ccc2N[C@@H](CC(=O)O)C1=O,-0.139% [at 42.5 µM] (inactive),
CC(C)OCC1CO1 (stereo not given),5.53% (inactive),
CCOC(=O)/C=C/C(=O)O,-11.8% (inactive),
Nc1nccs1,-6.39% (inactive),
N#C/C(=C1\SCC(c2ccccc2Cl)S1)n1ccnc1 (stereo not given),0.867% [at 42.5 µM] (inactive),
c1ccc(COCc2ccccc2)cc1,-5.06% (inactive),
COCC(O)CO (stereo not given),-5.02% (inactive),
COc1ccc(CCC(=O)c2c(O)cc(O[C@@H]3O[C@H](CO)[C@@H](O)[C@H](O)[C@H]3O[C@@H]3O[C@@H](C)[C@H](O)[C@@H](O)[C@H]3O)cc2O)cc1O,0.229% (inactive),
CC(C)(C)C(=O)O,3.63% (inactive),
CSc1ccc(Oc2ccc(S(N)(=O)=O)cc2CN(C)C)cc1C,-1.76% (inactive),
CC(Cl)C(Cl)Cl (stereo not given),-3.06% (inactive),
CC1(C)C2=CCCC(C)(C)[C@]23CC[C@H]1C3,-11% (inactive),
